# Compound activity as filed in PubChem.
# This is a sample that favours compounds with a hit; in the whole collection about 17% have one here.
# TGFb inhibitor: qHTS for Inhibitors of TGF-b; Potency, µM (top dose mostly 46.1 µM), without a hit: at the top dose activity, negative = inhibition, most hits filed as inhibitors; 1.2% of 410,000 active; HepG2 CAGA-GFP TGF-b/SMAD3 reporter, GFP fluorescence, 18 h; TGF-beta stimulated, 500 pg/mL final; also: % is scaled to controls: 0 for no effect and ±100 for the full control effect; nearly all actives have a fitted effect of over 65% in size
#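 Inhibition was scored as loss of TGF-beta-induced (500 pg/mL final, 18 hours, 37 degrees C) GFP in HEPG2 cells carrying a CAGA-GFP reporter, in DMEM with 1% FBS. Well GFP was summed per cell; Activity was normalised to unstimulated and stimulated DMSO wells, then concentration-response fitting.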
# S2 tox: Viability Counterscreen for Primary qHTS for Inhibitors of ATXN expression | 0.49% of 400,000 active | AID 651635, 2014 | S2 cells (HEK-293 line with an ATXN2-luciferase reporter) viability, CellTiter-Fluor protease fluorescence, 24 h | Potency, µM (titrated, usually from 56.7 µM), usual class: cytotoxic; also: nearly all actives have a fitted effect of over 40% in size
# DT40 TDP1 no CPT: qHTS for Inhibitors of human tyrosyl-DNA phosphodiesterase 1 (TDP1): qHTS in cells in absence of CPT | DT40 Tdp1-/- hTDP1 cells, no CPT, ATP luminescence, 48 h | Potency, µM (top dose mostly 46.2 µM), inactives show at the highest dose activity change, negative = growth inhibition, usual class: inhibitors | 15% of 420,000 active | AID 686978, 2013; also: % is scaled to controls: 0 for no effect and ±100 for the full control effect; nearly all actives have a fitted effect of over 55% in size
#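 Camptothecin absent (DMSO only). Human TDP1-complemented DT40 knockout cells, 400 cells/well, 37 °C for minimum 48 hr; ATP measured via CellTiter-Glo, 30 min dark incubation, luminescence.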
# HepG2 viability: qHTS for Inhibitors of TGF-b: Cytotox Counterscreen | HepG2 CAGA-GFP viability, ATP luminescence, 18 h | Potency, µM (top dose mostly 46.1 µM), without a hit: top-dose activity change, negative = cytotoxicity, most hits filed as cytotoxic | 0.76% of 410,000 active | AID 588856, 2011
#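 CellTiter-Glo luminescence gave cytotoxicity after 18 hours at 37 degrees C. The cells were HepG2 CAGA-GFP in 1% FBS DMEM, stimulated with 500 pg/mL TGF-beta after compound addition. %Activity was normalised to no-cell wells (complete cell-killing) and DMSO (no toxicity), and curves were fitted and classified.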
# DT40 TDP1 CPT: qHTS for Inhibitors of human tyrosyl-DNA phosphodiesterase 1 (TDP1): qHTS in cells in presence of CPT. chicken DT40 Tdp1-/-;hTDP1 cells + 20 nM CPT, ATP luminescence, 48 h. 12% of 420,000 active. Potency, µM (doses to about 46.2 µM), for inactives: top-dose activity change, negative = growth inhibition, most hits filed as inhibitors. AID 686979, 2013; also: % is scaled to controls: 0 for no effect and ±100 for the full control effect; nearly all actives have a fitted effect of over 55% in size
#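 Chicken DT40 Tdp1-/- cells stably complemented with human TDP1 were seeded at 400 cells/well in medium containing 20 nM camptothecin, exposed to pin-transferred compounds, and grown at 37 °C for at least 48 hr. Viability was read as ATP luminescence.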
# ATXN2 expr inh: Primary qHTS for Inhibitors of ATXN expression; HEK-293 ATXN2-luciferase reporter, luminescence, 24 h; 0.72% of 360,000 active; Potency, µM (highest dose often 57 µM), without a hit: top-dose activity change, negative = inhibition, hits mostly inhibitors; also: % is scaled to controls: 0 for no effect and ±100 for the full control effect; nearly all actives have a fitted effect of over 55% in size
#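 ATXN2-luciferase reporter cells (luciferase flanked by upstream and downstream ATXN2 gene portions) were treated 24 h at 37 °C with compounds at up to 57 uM. SteadyGlo luminescence gave expression; GF-AFC fluorescence gave viability.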
# * hit, by the source's call; i = inactive; ? = inconclusive; nt = not tested or not shown; ! = not confirmed by another sample; [ ] = another dose, or the depositor's remark. Calls follow the shape of the dose curve; as a rule, active = well fitted curve in the direction sought with a large enough effect; inconclusive = small, poorly fitted or top-dose-only effect, or another doubt; inactive = no such curve, though single readings can be large; an effect the other way counts as inactive or inconclusive. Potency is read from the fitted curve at half-maximal effect.
SMILES,TGFb inhibitor,S2 tox,DT40 TDP1 no CPT,HepG2 viability,DT40 TDP1 CPT,ATXN2 expr inh
COc1ccc(NC(=O)Cn2c(=O)oc3cc(S(=O)(=O)N4CCCC4)ccc32)cc1OC,nt,nt,?,-8%,?,nt
COc1ccc(Br)c(C(=O)Nc2cc3c(cc2N2CCCCC2)n(C)c(=O)c(=O)n3C)c1,-8%,i,8.2µM*,-24%,23µM*,-2%
CN(CC(=O)Nc1ccc(F)cc1)C(=O)COC(=O)CNC(=O)c1sc2ccccc2c1Cl,10%,i,-3%,-2%,1%,1%
Cc1nn(C)c(C)c1CNC(=O)c1cc2n(n1)C(C(F)(F)F)CC(c1cccs1)N2 (stereo not given),4%,?,5.8µM*,-11%,10µM*,-29%
CCN(C[C@H]1N[C@@](CC)(C(=O)OC)[C@H]2C(=O)N(Cc3ccccc3)C(=O)[C@@H]12)C(=O)NC(C)C,26%,i,-2%,1%,7%,8%
CCN(CC)S(=O)(=O)c1cc(NC(=O)COc2ccc(C#N)cc2OC)ccc1C,?,i,23µM*,-33%,21µM*,-12%
COc1ccc(-c2oc3ccc(N4CCOCC4)cc3c2/C=C/c2ccc(OC)c(OC)c2)cc1,1%,i,?,-5%,?,-1%
N#C/C(=C(/O)c1ccc2c(c1)OCO2)c1nc2cc(C(F)(F)F)ccc2s1,?,i,15µM*,-28%,10µM*,?
CCCCCCSc1cc(-c2nc3ccc(C)cn3c2NCCCC)ccc1OC,?,14µM*,?,-57%,?,0%
Cn1c(Cl)cnc1C1CC(=O)c2cc(Cl)ccc2O1 (stereo not given),?,nt,2.6µM*,-57%,4.1µM*,?
CCOc1cc(C(=O)Nc2nnc(S(=O)(=O)N3CCOCC3)s2)cc(OCC)c1OCC,26%,i,4%,-1%,6%,11%
CC1CCCC(C)N1C(=O)c1ccccc1Nc1ccc(SC(F)F)cc1 (stereo not given),?,i,21µM*,-48%,23µM*,-21%
CN(CC(=O)Nc1ccccc1Cl)C(=O)c1cc2c(s1)CCCCC2,17%,i,16µM*,11%,?,-10%
CCc1nn(CC(=O)NCc2ccco2)c(=O)c2cc3c(OC)cccc3n12,-1%,i,-3%,-18%,-18%,-11%
CCOC(=O)C1=C[C@@H](C(C)(C)C)N(S(=O)(=O)c2ccccc2C)[C@H]1c1ccc(Cl)cc1,?,i,?,-10%,?,-18%
O=C(NCc1ccncc1)C1Cc2c(-c3ccc4c(c3)OCO4)ccnc2O1 (stereo not given),23%,i,13µM*,-10%,?,-7%
CCN(CC(=O)Nc1ccc(N2CCOCC2)cc1)C(=O)Cc1ccccc1,13%,i,6%,-3%,0%,nt
CCC(/C=C1\Sc2ccc(OC)cc2N1CCO)=C\c1sc2ccc(OC)cc2[n+]1CCO,0%,nt,5.2µM*,-1%,3.3µM*,?
O=C(NC(O)C(=O)c1ccccc1)c1ccccn1 (stereo not given),-6%,i,?,-1%,23µM*,10%
CCCCCOC(=O)C1=C(C)Nc2nnnn2C1c1ccccc1Cl (stereo not given),?,i,21µM*,-109%,?,-7%
CCCS(=O)(=O)N1CCc2ccc(NC(=O)C3CCCO3)cc2C1 (stereo not given),12%,i,?,12%,?,6%
O=S(=O)(c1ccc2c(c1)C(=NO)c1cc(S(=O)(=O)N3CCCCC3)ccc1-2)N1CCCCC1,?,3.5µM*,2.9µM*,1.8µM*,4.1µM*,3.5µM*
CC1Cc2ccccc2N1Cc1cc(=O)c(OCC(=O)Nc2ccccc2)co1 (stereo not given),3%,i,?,14%,?,-19%
CCN(CC)C(=S)SCC(=O)c1ccc(Br)cc1,-4%,i,23µM*,-4%,-4%,nt
CC(NC(=O)c1cccnc1)C(c1cccs1)N1CCN(c2ccccc2F)CC1 (stereo not given),-5%,i,?,10%,23µM*,-20%
SMILES,TGFb inhibitor,S2 tox,DT40 TDP1 no CPT,HepG2 viability,DT40 TDP1 CPT,ATXN2 expr inh
CC(=O)OCCN1c2ccccc2Sc2cnccc21,?,i,15µM*,-7%,?,nt
C[C@@H]1CN([C@@H](C)CO)C(=O)c2cc(-c3cccnc3)cnc2O[C@H]1CN(C)C(=O)c1cccc(F)c1,0%,i,6%,-13%,15%,9%
Cc1ccc2oc(Nc3nc(-c4ccccc4)cc(=O)[nH]3)nc2c1,-2%,?,4.6µM*,-18%,3.3µM*,34%[11.3 µM]
Cc1ccc(NC(=O)c2nc[nH]c2C(=O)N2CCN(c3ccccc3)CC2)cc1,?,i,-16%,-2%,-22%,6%
COc1ccc(Cc2[nH]n3c(=O)cc(C)nc3c2-c2ccccc2)cc1,-2%,?,?,-19%,?,?
CCN(CC)CCCNC(=O)c1nn(C)c2c1CSc1ccccc1-2,0%,nt,?,-20%,?,nt
COC(=O)c1ccc(/C=N/n2c(C)nc3ccccc3c2=O)cc1,?,i,?,-20%,-12%,nt
COc1ccc2c(c1)c1c(c(=O)n(-c3ccccc3C)c(=O)n1Cc1c(F)cccc1Cl)n2C,0%,i,-26%,10%,-8%,0%
